PubChem BioAssay (NCATS)
Records with an inconclusive call do not appear. Where a call stands in place of a potency, no number is given. The source made the active and inactive calls. The call rests on the fitted dose curve; in most records, active means well fitted curve in the direction sought with a large enough effect; inconclusive means small, poorly fitted or top-dose-only effect, or another doubt; inactive means no such curve, though single readings can be large; an effect the other way counts as inactive or inconclusive.

How the values were obtained:
[1] = target: ATP-dependent 6-phosphofructokinase (Trypanosoma brucei brucei) (UniProt O15648); assay: qHTS Assay to Find Inhibitors of T. brucei phosphofructokinase: hit validation (AID 492961);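 further: luminescence reports ADP formed as PFK phosphorylates fructose-6-phosphate with ATP; series mostly up to about 51 µM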
Summary of the method: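 Compounds titrated; %activity normalized to 0x and 1x enzyme controls, curve-fitted. Readout: ADP-Glo luminescence after 45 min room-temperature reaction of 1.25 nM PFK, 0.1 mM ATP, 0.5 mM F6P, pH 8.0.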

[2] = target: Ubiquitin carboxyl-terminal hydrolase 1 (Homo sapiens) (UniProt O94782); assay: Inhibitors of USP1/UAF1: Pilot qHTS (AID 504865); further: nearly all actives have a fitted effect of over 35% in size; further: potency means the concentration at half of the fitted maximal effect
Summary of the method: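 Kinetic fluorescence assay: 1nM USP1/UAF1, 15 min compound preincubation, then 150nM Ub-Rho; 480/540 nm.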

Chain of Ubiquitin carboxyl-terminal hydrolase 1 (Homo sapiens) (O94782 whole entry, looked up): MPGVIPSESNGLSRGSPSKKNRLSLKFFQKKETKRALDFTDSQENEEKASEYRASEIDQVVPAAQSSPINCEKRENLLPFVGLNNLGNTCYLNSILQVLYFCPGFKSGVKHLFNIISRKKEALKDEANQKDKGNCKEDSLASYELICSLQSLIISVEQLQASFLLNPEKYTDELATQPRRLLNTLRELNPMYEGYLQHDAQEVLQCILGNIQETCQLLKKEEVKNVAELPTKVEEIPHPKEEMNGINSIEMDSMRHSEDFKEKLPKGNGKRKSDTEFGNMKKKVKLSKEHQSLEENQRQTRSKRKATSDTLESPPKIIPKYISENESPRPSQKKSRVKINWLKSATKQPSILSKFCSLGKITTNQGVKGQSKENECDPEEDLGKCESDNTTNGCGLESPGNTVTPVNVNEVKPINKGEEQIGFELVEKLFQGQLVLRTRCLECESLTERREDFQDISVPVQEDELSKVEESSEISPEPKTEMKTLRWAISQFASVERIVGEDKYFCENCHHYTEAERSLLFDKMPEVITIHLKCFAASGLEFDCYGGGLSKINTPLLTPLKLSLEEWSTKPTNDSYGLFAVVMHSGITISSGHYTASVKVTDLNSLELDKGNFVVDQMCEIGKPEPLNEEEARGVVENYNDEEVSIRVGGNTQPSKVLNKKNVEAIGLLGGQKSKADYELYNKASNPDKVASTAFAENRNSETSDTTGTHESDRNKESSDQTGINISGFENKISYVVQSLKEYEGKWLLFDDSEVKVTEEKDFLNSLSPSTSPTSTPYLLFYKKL
Chain of ATP-dependent 6-phosphofructokinase (Trypanosoma brucei brucei) (O15648 whole entry, looked up): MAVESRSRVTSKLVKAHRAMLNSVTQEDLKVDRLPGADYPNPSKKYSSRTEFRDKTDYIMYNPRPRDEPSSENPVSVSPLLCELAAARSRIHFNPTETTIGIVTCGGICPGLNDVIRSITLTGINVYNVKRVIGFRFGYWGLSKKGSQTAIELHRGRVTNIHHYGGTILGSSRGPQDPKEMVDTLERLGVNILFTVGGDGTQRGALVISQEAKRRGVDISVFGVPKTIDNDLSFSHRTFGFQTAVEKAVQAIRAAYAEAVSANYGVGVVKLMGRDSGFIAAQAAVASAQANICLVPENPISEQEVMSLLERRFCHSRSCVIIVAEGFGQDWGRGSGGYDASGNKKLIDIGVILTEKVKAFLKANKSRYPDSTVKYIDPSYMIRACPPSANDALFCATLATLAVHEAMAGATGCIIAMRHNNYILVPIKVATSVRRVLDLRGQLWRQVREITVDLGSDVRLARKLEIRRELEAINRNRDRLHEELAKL

Row | SMILES | Potency [1] | Potency [2]
1 | CCOC(=O)[C@@H](N)CS | inactive | inactive
2 | C[Se]CC[C@H](N)C(=O)O | inactive | inactive
3 | ClC(Cl)Cl | inactive | inactive
4 | CCCOc1cc(N)ccc1C(=O)OCCN(CC)CC | inactive | inactive
5 | CC(C)[C@H](N)C(=O)OCC(CO)OCn1cnc2c(=O)[nH]c(N)nc21 (stereo partly specified) | inactive | inactive
6 | CCCCCc1ccc(C)cc1O | inactive | 35.5 µM (active)
7 | NCC[C@H](O)C(=O)N[C@@H]1C[C@H](N)[C@@H](O[C@H]2O[C@H](CN)CC[C@H]2N)[C@H](O)[C@H]1O[C@H]1O[C@H](CO)[C@@H](O)[C@H](N)[C@H]1O | inactive | inactive
8 | CCOC(=O)c1c[nH]c2cc(OCC(C)C)c(OCC(C)C)cc2c1=O | inactive | inactive
